# Records with an inconclusive call do not appear. Activity calls are given as the source filed them. The calls were made as follows, unless noted: active = hit-call score of the fitted dose curve at least 0.9, where 1 is the maximum; inactive = score below 0.9.
# Key:
# [1] = CCTE_Shafer_MEA_dev_burst_rate: CCTE's Neural Network Formation Assay for Burst Rate, Shafer Lab (AID 2284042)
# Outline: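 Primary rat cortical neurons on PEI-coated 48-well MEA plates (laminin added with cells at plating) (16 electrodes/well), exposed from plating to day 12, dosing renewed at DIV 5 and 9. Burst rate averaged over active electrodes, recorded DIV 5, 7, 9, 12, summarized as AUC; loss versus DMSO.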
# [2] = CCTE_Shafer_MEA_dev_per_burst_interspike_interval: CCTE's Neural Network Formation Assay for Burst Interspike Interval, Shafer Lab (AID 2284044);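 also: mean spike spacing inside bursts as AUC over recordings on days 5 7 9 12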
# Outline: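 Spontaneous activity of maturing rat cortical networks is recorded on DIV 5, 7, 9 and 12 under chronic compound exposure beginning at plating. Endpoint: burst interspike interval well-mean, collapsed into trapezoidal AUC and fitted in the negative direction relative to DMSO.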
# [3] = CCTE_Shafer_MEA_dev_burst_duration_mean: CCTE's Neural Network Formation Assay for Mean Burst Duration, Shafer Lab (AID 2284045);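 as to AC50: curve fitted for loss meaning shorter burst duration than DMSO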
# Procedure: CCTE_Shafer_MEA_dev assay is conducted using Axion Biosystems 48 well microelectrode array (MEA) plates and Maestro recording system. Each well of the MEA plate contains a grid of 16 microelectrodes embedded in the culture surface. Electrically active cells, such as neurons, can be cultured over the electrodes, and electrical activity in these cells can be recorded extracellularly. The spontaneous firing of neurons is captured from each electrode on a microsecond timescale providing both temporally and spatially precise data. […] The CCTE_Shafer_MEA_dev assay uses primary cultures of rat cortical neurons. Recordings are made on days post-plating 5, 7, 9 and 12. As these cultures mature over time, neural networks develop functional activity and form cohesive networks in which electrical activity can be highly coordinated. CCTE_Shafer_MEA_dev_burst_duration_mean is 1 of 19 assay components of the CCTE_Shafer_MEA_dev assay. It measures the average time interval from the first spike (action potential firing) to the last spike in a singe-electrode burst (temporally-clustered group of spikes) during a recording in a microelectrode array (MEA) using Axion Biosystems Maestro 768 channel amplifier with the AxIS adaptive spike detector. The mean burst duration is averaged across the actively bursting electrodes to report a well-mean value. To collapse across multiple recordings made on days post-plating 5, 7, 9 and 12, the trapezoidal area-under-the-curve of the component is calculated.Data from the assay component CCTE_Shafer_MEA_dev_burst_duration_mean was analyzed into 1 assay endpoint. This assay endpoint, CCTE_Shafer_MEA_dev_burst_duration_mean, was analyzed in the negative analysis fitting direction relative to DMSO as the negative control and baseline of activity. Using a type of functional reporter, gain or loss-of-signal activity can be used to understand electrical activity.
# On the day prior to culture, each well was coated thoroughly with 150 uL of 0.05% polyethyleneimine (PEI, Sigma Cat P3143) in 50 mM HEPES (Sigma Cat H7523) at a pH of 8. The plate was incubated at 37C for one hour. PEI was rinsed out with 500 uL of sterile water three times. Plates were stored at 4C until the day of culture. This culture was plated at a seeding density of 1.5 x 10^5 cells/well on a 48-well MEA plate, prepared as described above. Cells were administered via a 25 uL media/laminin ([…]; Sigma Cat L2020-1MG) drop directly onto the microelectrode array, as adding the cells with the laminin results in better attachment than pre-coating with laminin. After 2 hours, an additional 475 uL of cortical media was added and the cells returned to the incubator. Exposure starts at day 0 of plating and is continued over twelve days of network development until the experiment is terminated. Cells are fed with fresh medium on DIV 5 and 9, following the recordings on those days. The entire volume of media in the well is exchanged and any vehicle or compound treatment is renewed. Complete details are found in OP-NHEERL/ISTD/SBB/TJS/2015-03-r0 (available on request, email shafer.tim@epa.gov). Measurement of the electrical activity is non-invasive, and recordings can be made from the same plate over multiple different days of the culture. In cortical neurons, this allows for the measurement of extracellular action potentials over the period during which networks form in the MEA plate.
# [4] = CCTE_Shafer_MEA_dev_interburst_interval_mean: CCTE's Neural Network Formation Assay for Mean Interburst Interval, Shafer Lab (AID 2284046);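 also: well-mean interburst interval of bursting electrodes as AUC over four recording days; curve fitted for decrease in interburst interval relative to DMSO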
# Outline: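 Recordings on days 5, 7, 9 and 12 give well-mean interburst interval across actively bursting electrodes, summarized as area under the curve. Cultures: rat cortical neurons, continuous exposure from day 0, compound renewed at feeds; decrease analyzed versus DMSO.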
# [5] = CCTE_Shafer_MEA_dev_inter_network_spike_interval_mean: CCTE's Neural Network Formation Assay for Mean Inter-network Spike Interval, Shafer Lab (AID 2284047)
# Outline: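 Primary rat cortical neurons on 16-electrode MEA wells, exposed from plating day 0 through DIV 12, compound renewed at DIV 5 and 9 media changes. Mean interval between network-spike peaks recorded DIV 5, 7, 9, 12; collapsed as trapezoidal AUC, fitted downward versus DMSO.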
# [6] = CCTE_Shafer_MEA_dev_network_spike_number: CCTE's Neural Network Formation Assay for Number of Network Spikes, Shafer Lab (AID 2284048);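 as to AC50: fit as a loss of signal meaning fewer network spikes than DMSO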
# Outline: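 Primary rat cortical neurons on PEI/laminin 48-well MEA plates, dosed from plating day 0 for 12 days, renewed at DIV 5 and 9. Network spike counts recorded DIV 5, 7, 9, 12, collapsed as trapezoidal AUC; DMSO baseline.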
# [7] = CCTE_Shafer_MEA_dev_network_spike_peak: CCTE's Neural Network Formation Assay for Mean Number of Electrodes in Network Spike, Shafer Lab (AID 2284049);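 as to AC50: fitted for loss of signal meaning fewer electrodes in network spikes than DMSO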
# Outline: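 Network-spike peak electrode count from recordings on days 5, 7, 9 and 12 was combined as trapezoidal area under the curve. Rat cortical cultures were treated continuously from plating, with compound renewed at each feed (DIV 5, 9); fits versus DMSO.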
# [8] = target: Estrogen receptor (Homo sapiens) (UniProt P03372); assay: CCTE_Deisenroth_AIME_384WELL_LUC_Inactive: CCTE's 384-well Estrogen Receptor Transactivation Assay without AIME metabolic competence (ERTA luciferase; metabolism negative), Deisenroth Lab (AID 2284038; active = hit-call score of the fitted dose curve at least 0.9, where 1 is the maximum;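 also: VM7Luc4E2 breast cells given medium preincubated 2 h with S9-free microspheres; hits raise estrogen receptor luciferase signal so potencies reflect agonists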)
# Sequence of Estrogen receptor (Homo sapiens) (P03372 whole entry, looked up): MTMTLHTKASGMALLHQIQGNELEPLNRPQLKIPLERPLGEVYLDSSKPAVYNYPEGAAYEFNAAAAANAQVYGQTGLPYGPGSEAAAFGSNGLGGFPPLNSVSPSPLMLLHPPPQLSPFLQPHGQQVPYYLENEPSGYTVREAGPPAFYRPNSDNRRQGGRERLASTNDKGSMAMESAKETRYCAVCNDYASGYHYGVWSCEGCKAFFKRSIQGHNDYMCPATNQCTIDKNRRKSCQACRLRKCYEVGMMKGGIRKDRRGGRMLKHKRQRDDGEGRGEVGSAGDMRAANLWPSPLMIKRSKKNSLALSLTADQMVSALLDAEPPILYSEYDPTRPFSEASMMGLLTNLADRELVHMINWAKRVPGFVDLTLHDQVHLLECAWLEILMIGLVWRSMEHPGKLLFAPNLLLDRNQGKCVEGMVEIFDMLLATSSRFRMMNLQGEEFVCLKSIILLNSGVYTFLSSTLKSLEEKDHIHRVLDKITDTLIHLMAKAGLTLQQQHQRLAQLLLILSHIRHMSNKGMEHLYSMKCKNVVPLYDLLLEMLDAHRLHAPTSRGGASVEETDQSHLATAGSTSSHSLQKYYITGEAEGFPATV
# Outline: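 Chemicals (10-point series, 0.002 - 200 uM) were incubated 2 hours with alginate-water microsphere lids lacking S9, then the conditioned medium was transferred to VM7Luc4E2 breast cells for 24 hour. Luciferase induction was read by bioluminescence, fitted upward relative to 17beta-estradiol.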
# [9] = CCTE_Shafer_MEA_dev_active_electrodes_number: CCTE's Neural Network Formation Assay for Number of Active Electrodes, Shafer Lab (AID 2284040; active = hit-call score of the fitted dose curve at least 0.9, where 1 is the maximum;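 as to AC50: potency for loss of active electrodes versus DMSO so lower counts are hits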)
# Outline: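 Rat cortical primary cultures, 1.5 x 10^5 cells/well, PEI-coated MEA, laminin drop. Continuous exposure DIV 0–12; full media/compound change DIV 5, 9. Readout: electrodes with mean firing ≥5 spikes/min; AUC across days; loss vs DMSO.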
# [10] = CCTE_Shafer_MEA_dev_bursting_electrodes_number: CCTE's Neural Network Formation Assay for Number of Bursting Electrodes, Shafer Lab (AID 2284043; active = hit-call score of the fitted dose curve at least 0.9, where 1 is the maximum)
# Outline: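 Primary rat cortical neurons plated on 16-electrode MEA wells, exposed from day 0 with compound renewed at DIV 5 and 9. Electrodes bursting ≥1 burst per 2 min counted on days 5, 7, 9 and 12; trapezoidal AUC across days, fitted for loss versus DMSO.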
compound,measurement,setting,value
Clc1ccccc1C(c1ccccc1)(c1ccccc1)n1ccnc1,outcome,[1],inactive
same,outcome,[2],inactive
same,outcome,[3],inactive
same,outcome,[4],inactive
same,outcome,[5],inactive
same,outcome,[6],inactive
same,outcome,[7],inactive
OCCO,AC50,[8],19.8 µM (active)
CC/C(=C(/CC)c1ccc(O)cc1)c1ccc(O)cc1,AC50,[9],10.4 µM (active)
same,outcome,[1],inactive
same,AC50,[10],9.74 µM (active)
same,outcome,[2],inactive
same,outcome,[3],inactive
same,outcome,[4],inactive
same,outcome,[5],inactive
same,AC50,[6],0.077 µM (active)
same,AC50,[7],11.3 µM (active)
Cc1ccc(C(C)C)cc1,outcome,[8],inactive
CC(C)(C)c1cc(/C=C2\SC(N)=NC2=O)cc(C(C)(C)C)c1O,outcome,[8],inactive
COc1cccc([C@H](O)C2CCN(CCc3ccc(F)cc3)CC2)c1OC,outcome,[8],inactive
CCN(CC)C(=O)c1cc(S(=O)(=O)Cc2ccccc2)c(N2CCC(c3ccccc3)CC2)cc1N(CC)CCN(C)C,outcome,[8],inactive
CCCCCCCCCCCO,outcome,[8],inactive
COCC(C)OCC(C)OCC(C)O (stereo not drawn),outcome,[8],inactive
Oc1ccccc1,outcome,[1],inactive
same,outcome,[2],inactive
same,AC50,[3],6.18 µM (active)
same,outcome,[4],inactive
same,outcome,[5],inactive
same,outcome,[6],inactive
same,outcome,[7],inactive
Cc1c2ccccc2c(C)c2c1ccc1ccccc12,outcome,[8],inactive
CCCCCCCCN(C)CCCCCCCC,outcome,[8],inactive
Cc1oc2c(NC(=O)c3c(Cl)cccc3Cl)cccc2c1C(C)(C)O,outcome,[8],inactive
c1ccc2ccccc2c1,outcome,[8],inactive
same,outcome,[9],inactive
same,outcome,[1],inactive
same,outcome,[10],inactive
same,outcome,[2],inactive
same,outcome,[3],inactive
same,outcome,[4],inactive
same,outcome,[5],inactive
same,outcome,[6],inactive
same,outcome,[7],inactive
